# Source: PubChem BioAssay (Tox21)
# Values joined by “and” are separate entries in the source; they are usually repeats but may differ in a detail not shown here. Identical values can stand only once. Inconclusive results are not listed. Entries that show only a call come without a potency. Where a structure was tested more than once in an assay, its records may differ in their call. Active and inactive are the calls of the source. Unless noted, calls come from the whole dose curve; as a rule, active = well fitted curve in the direction sought with a large enough effect in the repeat runs; inconclusive = weak or mixed curves; inactive = no such curve, though single readings can be large; an effect the other way counts as inactive or inconclusive.
# Key:
# [1] = qHTS assay to identify small molecule antagonists of the thyroid receptor (TR) signaling pathway - cell viability counter screen (AID 743064); note: nearly all actives have a fitted effect of over 50% in size
# In short: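 Counter screen for cytotoxicity: compound plus T3 (1 nM final) on GH3.TRE-Luc cells, 23.5 h at 37 °C, then fluorescence viability readout with CellTiter-Fluor.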
# [2] = system: thyroid hormone receptor (rat, GH3 cells); test: qHTS assay to identify small molecule agonists of the thyroid receptor (TR) signaling pathway (AID 743066; calls by dose curve)
# [3] = qHTS assay to identify small molecule antagonists of the estrogen receptor alpha (ER-alpha) signaling pathway - cell viability counter screen (AID 743074; calls by dose curve;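 note: HEK293 cells carrying ER-alpha-UAS-bla reporter stimulated with 17beta-estradiol; nearly all actives have a fitted effect of over 45% in size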)
# [4] = qHTS assay to identify small molecule antagonists of the estrogen receptor alpha (ER-alpha) signaling pathway using the BG1 cell line - cell viability counter screen (AID 743081);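 note: compound given together with 17beta-estradiol as the ER stimulus; nearly all actives have a fitted effect of over 45% in size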
# Aromatase (Homo sapiens) = Aromatase (Homo sapiens) (UniProt P11511); test: qHTS assay to identify aromatase inhibitors (AID 743083); note: nearly all actives have a fitted effect of over 55% in size
# Sequence of Aromatase (Homo sapiens) (P11511 whole entry, looked up): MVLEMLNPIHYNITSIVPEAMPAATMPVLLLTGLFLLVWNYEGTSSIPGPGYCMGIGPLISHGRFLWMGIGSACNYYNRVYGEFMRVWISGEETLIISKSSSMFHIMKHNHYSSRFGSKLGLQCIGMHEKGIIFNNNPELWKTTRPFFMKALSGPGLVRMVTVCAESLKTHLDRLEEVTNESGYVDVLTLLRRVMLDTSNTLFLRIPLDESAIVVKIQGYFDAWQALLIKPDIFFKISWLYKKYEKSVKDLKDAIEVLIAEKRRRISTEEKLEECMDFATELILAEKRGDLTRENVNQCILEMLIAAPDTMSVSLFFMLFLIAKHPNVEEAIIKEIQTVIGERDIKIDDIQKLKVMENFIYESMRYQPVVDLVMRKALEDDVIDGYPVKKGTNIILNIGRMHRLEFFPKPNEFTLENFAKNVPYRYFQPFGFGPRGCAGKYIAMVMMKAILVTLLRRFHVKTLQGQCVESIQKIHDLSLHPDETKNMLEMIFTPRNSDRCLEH
# [5] = qHTS assay to identify aromatase inhibitors - cell viability counter screen (AID 743084);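 note: cells stimulated with testosterone during compound exposure; nearly all actives have a fitted effect of over 55% in size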
# [6] = biological target: Aryl hydrocarbon receptor (Homo sapiens) (UniProt P35869); test: qHTS assay to identify small molecule that activate the aryl hydrocarbon receptor (AhR) signaling pathway (AID 743085);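 note: HG2L7.5c1 human HepG2 liver cells with stably integrated DRE-driven firefly reporter; nearly all actives have a fitted effect of over 15% in size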
# Sequence of Aryl hydrocarbon receptor (Homo sapiens) (P35869 whole entry, looked up): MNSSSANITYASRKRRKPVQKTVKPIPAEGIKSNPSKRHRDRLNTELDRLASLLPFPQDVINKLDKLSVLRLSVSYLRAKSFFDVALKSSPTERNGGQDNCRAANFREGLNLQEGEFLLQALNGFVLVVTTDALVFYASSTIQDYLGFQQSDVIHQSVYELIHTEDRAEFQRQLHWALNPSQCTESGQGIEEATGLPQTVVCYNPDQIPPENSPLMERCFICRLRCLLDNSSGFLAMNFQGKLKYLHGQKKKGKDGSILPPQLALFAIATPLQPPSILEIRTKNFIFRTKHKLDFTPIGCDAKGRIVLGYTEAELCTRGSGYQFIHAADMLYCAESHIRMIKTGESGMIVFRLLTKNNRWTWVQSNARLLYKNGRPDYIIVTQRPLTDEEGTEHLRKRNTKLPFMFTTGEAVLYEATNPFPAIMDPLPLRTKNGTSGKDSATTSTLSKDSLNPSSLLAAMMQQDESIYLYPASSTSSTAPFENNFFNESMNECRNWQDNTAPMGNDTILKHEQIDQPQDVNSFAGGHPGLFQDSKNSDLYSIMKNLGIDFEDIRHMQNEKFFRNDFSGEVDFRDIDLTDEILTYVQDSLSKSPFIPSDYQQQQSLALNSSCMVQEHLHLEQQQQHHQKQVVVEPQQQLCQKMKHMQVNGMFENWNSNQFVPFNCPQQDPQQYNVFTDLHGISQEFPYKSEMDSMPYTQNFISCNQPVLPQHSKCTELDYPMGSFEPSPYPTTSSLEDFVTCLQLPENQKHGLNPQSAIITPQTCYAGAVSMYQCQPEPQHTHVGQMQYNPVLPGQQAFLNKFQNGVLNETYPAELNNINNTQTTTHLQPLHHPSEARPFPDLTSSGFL
# In short: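 Measured in HG2L7.5c1 cells: CellTiter-Fluor signal (30 min incubation, 37C) for viability, then luciferase luminescence (30 min, room temperature). Compound contact time was 24 h at 37C, following a 5 h pre-incubation.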
# [7] = qHTS assay to identify small molecule that activate the aryl hydrocarbon receptor (AhR) signaling pathway - cell viability counter screen (AID 743086);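 note: HepG2 liver cells carrying the AhR DRE luciferase reporter; nearly all actives have a fitted effect of over 45% in size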
# In short: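 Cytotoxicity counter screen: CellTiter-Fluor signal (30 min, 37 C) in 4000 HepG2 cells/well carrying the DRE-luciferase reporter, following 24 h compound exposure at 37 C.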
# [8] = qHTS assay to identify small molecule antagonists of the peroxisome proliferator-activated receptor gamma (PPARg) signaling pathway - cell viability counter screen (AID 743194); settings: Potency: co-treated with 50 nM rosiglitazone; note: nearly all actives have a fitted effect of over 55% in size
# In short: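 Viability was measured as CellTiter-Glo luminescence in GeneBLAzer PPARg UAS-bla HEK293H cells. These cells had been exposed 17 h at 37 C to compounds together with rosiglitazone at 50 nM final, with the beta-lactamase readout taken in the same wells.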
# [9] = qHTS assay for small molecule agonists of the antioxidant response element (ARE) signaling pathway (AID 743202; active = well fitted activation curve with a large enough effect in the signal ratio in the repeat runs, not every such curve was filed as active; the % refers to the signal ratio; note: potency is the fitted concentration of half-maximal effect)
# In short: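 Quantitative high-throughput format in HepG2 cells bearing an integrated ARE-beta-lactamase reporter. Compound exposure lasted 16 h at 37 C, and fluorescence was read 2 h after adding LiveBLAzer B/G substrate at room temperature.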
# [10] = qHTS assay for small molecule agonists of the antioxidant response element (ARE) signaling pathway - cell viability counter screen (AID 743203; calls by dose curve; note: nearly all actives have a fitted effect of over 55% in size)
# In short: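 Compounds in DMSO were pinned onto ARE-bla HepG2 cells plated 5 hrs earlier at 2,000 cells/well. Sixteen hours later at 37C/5% CO2, CellTiter-Glo was added and luminescence measured after 30 min at room temperature.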
# [11] = qHTS assay for small molecule activators of the heat shock response signaling pathway - cell viability counter screen (AID 743209); note: nearly all actives have a fitted effect of over 50% in size; note: potency is the fitted concentration of half-maximal effect
# In short: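 Counter screen for cytotoxicity in HeLa HSE-bla reporter cells. Treatment was 5 h at 37 C; viability was detected by luminescent ATP assay (CellTiter-Glo) in the same wells as the beta-lactamase read.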
# [12] = qHTS assay for small molecule activators of the heat shock response signaling pathway (AID 743210; active = well fitted activation curve with a large enough effect in the signal ratio in the repeat runs, with a control signal flat, not every such curve was filed as active; the % refers to the signal ratio;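 note: HeLa cells with beta-lactamase reporter driven by heat shock elements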)
# In short: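 HeLa HSE-bla cells, overnight plating; cpd in DMSO 5 h, 37 C; LiveBLAzer B/G FRET substrate 2.5 h RT; fluorescence intensity read.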
# [13] = biological target: Estrogen receptor (Homo sapiens) (UniProt P03372); test: qHTS assay to identify small molecule antagonists of the estrogen receptor alpha (ER-alpha) signaling pathway (AID 743069; active = well fitted curve in the direction sought with a large enough effect in the signal ratio in the repeat runs, not every such curve was filed as active; the % refers to the signal ratio; note: potency is the fitted concentration of half-maximal effect)
# Sequence of Estrogen receptor (Homo sapiens) (P03372 whole entry, looked up): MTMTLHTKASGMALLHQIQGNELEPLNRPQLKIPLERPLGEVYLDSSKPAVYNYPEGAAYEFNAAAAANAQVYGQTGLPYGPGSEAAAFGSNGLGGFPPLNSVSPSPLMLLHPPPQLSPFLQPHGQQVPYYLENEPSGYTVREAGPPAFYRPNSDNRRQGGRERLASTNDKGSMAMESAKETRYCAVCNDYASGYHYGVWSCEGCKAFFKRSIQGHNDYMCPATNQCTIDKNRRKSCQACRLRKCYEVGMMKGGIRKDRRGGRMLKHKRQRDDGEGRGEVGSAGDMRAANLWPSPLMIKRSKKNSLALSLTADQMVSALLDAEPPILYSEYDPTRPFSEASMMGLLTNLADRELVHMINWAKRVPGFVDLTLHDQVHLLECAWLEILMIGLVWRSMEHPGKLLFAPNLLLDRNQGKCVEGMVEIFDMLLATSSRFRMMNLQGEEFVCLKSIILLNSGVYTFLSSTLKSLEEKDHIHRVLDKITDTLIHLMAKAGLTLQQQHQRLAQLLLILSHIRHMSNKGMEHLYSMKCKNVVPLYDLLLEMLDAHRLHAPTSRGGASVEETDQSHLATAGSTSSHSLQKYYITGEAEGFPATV
# In short: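 ER-alpha-UAS-bla GripTite HEK293 line; 2% charcoal-stripped FBS overnight; plated, 4 hr 37C/5% CO2; cpd in DMSO + 17beta-estradiol, 18 hr 37C; LiveBLAzer B/G FRET substrate 2 hr RT; fluorescence intensity.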
# [14] = biological target: Estrogen receptor (Homo sapiens) (UniProt P03372); test: qHTS assay to identify small molecule agonists of the estrogen receptor alpha (ER-alpha) signaling pathway (AID 743075; calls by dose curve;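 note: HEK293 GripTite cells with ER-alpha and UAS-driven beta-lactamase reporter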)
# [15] = biological target: Estrogen receptor (Homo sapiens) (UniProt P03372); test: qHTS assay to identify small molecule agonists of the estrogen receptor alpha (ER-alpha) signaling pathway using the BG1 cell line (AID 743079); settings: BG1Luc4E2 cells, ERE-luciferase agonist, 22 h; note: nearly all actives have a fitted effect of over 20% in size
# [16] = qHTS assay to identify small molecule antagonists of the estrogen receptor alpha (ER-alpha) signaling pathway using the BG1 cell line (AID 743080; calls by dose curve;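 note: BG1 cells stimulated with 17beta-estradiol alongside compound; nearly all actives have a fitted effect of over 25% in size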)
# In short: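 Quantitative HTS on the Tox21 10K library: BG1 cells with endogenous ER-alpha and ERE-luciferase reporter, 17beta-estradiol stimulation, 21.5 h compound exposure, luminescence endpoint with parallel fluorescence cytotoxicity counter-read.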
# [17] = biological target: Peroxisome proliferator-activated receptor gamma (Homo sapiens) (UniProt P37231); test: qHTS assay to identify small molecule agonists of the peroxisome proliferator-activated receptor gamma (PPARg) signaling pathway (AID 743094; active = well fitted activation curve with a large enough effect in the signal ratio in the repeat runs, not every such curve was filed as active; the % refers to the signal ratio)
# Sequence of Peroxisome proliferator-activated receptor gamma (Homo sapiens) (P37231 whole entry, looked up): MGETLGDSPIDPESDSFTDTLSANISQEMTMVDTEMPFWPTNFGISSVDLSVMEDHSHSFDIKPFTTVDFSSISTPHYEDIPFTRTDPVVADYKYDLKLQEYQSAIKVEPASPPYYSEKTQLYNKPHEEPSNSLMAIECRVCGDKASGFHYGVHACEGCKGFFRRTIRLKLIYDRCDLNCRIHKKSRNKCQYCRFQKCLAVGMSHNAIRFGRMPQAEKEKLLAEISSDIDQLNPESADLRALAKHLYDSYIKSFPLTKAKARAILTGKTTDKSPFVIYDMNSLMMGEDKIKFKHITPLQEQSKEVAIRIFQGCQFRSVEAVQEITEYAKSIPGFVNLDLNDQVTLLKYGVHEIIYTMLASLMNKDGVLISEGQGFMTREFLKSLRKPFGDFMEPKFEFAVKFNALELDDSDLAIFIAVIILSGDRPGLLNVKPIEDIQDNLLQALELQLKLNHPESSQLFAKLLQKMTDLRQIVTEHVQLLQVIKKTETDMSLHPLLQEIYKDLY
# In short: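 Following 5 h plating at 37C, PPARg-bla HEK293H cells receive compound or DMSO for 17 h; fluorescence intensity is recorded after LiveBLAzer B/G loading for 1 h at room temperature.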
# [18] = qHTS assay to identify small molecule antagonists of the thyroid receptor (TR) signaling pathway (AID 743065); note: nearly all actives have a fitted effect of over 55% in size; note: potency is the fitted concentration of half-maximal effect
# In short: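 Antagonism measured as loss of luciferase signal in GH3 cells stably carrying a TRE-luciferase reporter, co-treated with compound and T3 (1 nM final) for 23.5 h at 37 C. Viability was read in the same well by CellTiter-Fluor.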
# [19] = biological target: Peroxisome proliferator-activated receptor gamma (Homo sapiens) (UniProt P37231); test: qHTS assay to identify small molecule antagonists of the peroxisome proliferator-activated receptor gamma (PPARg) signaling pathway (AID 743191; calls by dose curve; note: nearly all actives have a fitted effect of over 30% in size; note: potency is the fitted concentration of half-maximal effect)
# In short: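 Beta-lactamase reporter under UAS control in HEK293H PPARg-bla cells; compound treatment 17 h at 37C. Read-out: fluorescence intensity after 1 h room-temperature incubation with LiveBLAzer B/G FRET substrate.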
smiles,measurement,setting,value
CNC(=O)Oc1cccc(C(C)C)c1,Potency,[1],inactive
same,Potency,[2],inactive
same,outcome,[3],inactive
same,Potency,[4],inactive
same,Potency,Aromatase (Homo sapiens),inactive
same,Potency,[5],inactive
same,Potency,[6],inactive
same,outcome,[7],inactive
same,Potency,[8],inactive
same,Potency,[9],inactive
same,Potency,[10],inactive
same,Potency,[11],inactive
same,outcome,[12],inactive
CCOC(=O)/C=C(C)/C=C/C[C@@H](C)CCCC(C)C,Potency,[1],inactive
same,Potency,[13],inactive and 24.5 µM [inhibitor] (active)
same,outcome,[3],inactive
same,Potency,[14],inactive
same,activation,[15]; at 70.3 µM (top of the series),19.2% (inactive) and -9.9% (inactive)
same,Potency,[16],inactive
same,Potency,[4],inactive
same,Potency,Aromatase (Homo sapiens),inactive
same,Potency,[5],inactive
same,outcome,[7],inactive
same,outcome,[17],inactive
same,Potency,[11],38.9 µM (active)
C=C(C)CN(CC)c1c([N+](=O)[O-])cc(C(F)(F)F)cc1[N+](=O)[O-],Potency,[18],inactive
same,Potency,[2],inactive
same,Potency,[13],inactive
same,outcome,[3],inactive
same,Potency,[14],inactive
same,activation,[15]; at 70.3 µM (top of the series),11.3% (inactive)
same,Potency,[4],inactive
same,Potency,Aromatase (Homo sapiens),inactive
same,Potency,[5],inactive
same,Potency,[6],inactive
same,outcome,[7],inactive
same,outcome,[17],inactive
same,Potency,[19],inactive
same,Potency,[9],inactive
same,Potency,[11],inactive
same,outcome,[12],inactive
COC(=O)C(C)Oc1ccc(Oc2ccc(Cl)cc2Cl)cc1 (stereo not drawn),Potency,[18],inactive
same,Potency,[2],inactive
same,outcome,[3],inactive
same,Potency,[4],inactive
same,Potency,Aromatase (Homo sapiens),inactive
same,Potency,[5],inactive
same,Potency,[6],inactive
same,outcome,[7],inactive
same,Potency,[19],inactive
same,Potency,[8],inactive
same,Potency,[9],inactive
same,Potency,[10],inactive
same,Potency,[11],inactive
CCOC(=O)CP(=O)(OCC)OCC,Potency,[1],inactive
same,Potency,[2],inactive
same,outcome,[3],inactive
same,Potency,[14],inactive
same,Potency,[16],inactive
same,Potency,[4],inactive
same,Potency,Aromatase (Homo sapiens),inactive
same,Potency,[5],inactive
same,outcome,[7],inactive
same,outcome,[17],inactive
same,Potency,[8],inactive
same,Potency,[9],inactive
same,Potency,[10],inactive
same,Potency,[11],inactive
same,outcome,[12],inactive
ClC(Cl)(Cl)C(Cl)(Cl)Cl,Potency,[18],inactive
same,Potency,[2],inactive
same,Potency,[13],inactive
same,outcome,[3],inactive
same,Potency,[14],inactive
same,activation,[15]; at 95 µM (top of the series),-4.65% (inactive)
same,Potency,[4],inactive
same,Potency,Aromatase (Homo sapiens),inactive
same,Potency,[5],inactive
same,Potency,[6],inactive
same,outcome,[7],inactive
same,outcome,[17],inactive
same,Potency,[19],inactive
same,Potency,[8],inactive
same,Potency,[9],inactive
same,Potency,[10],inactive
same,Potency,[11],inactive
same,outcome,[12],inactive
CCOC(=O)C(c1c(O)c2ccccc2oc1=O)c1c(O)c2ccccc2oc1=O,Potency,[19],7.5 µM (active)
same,Potency,[8],inactive
same,Potency,[10],inactive
same,Potency,[11],inactive
same,outcome,[12],inactive
CC(=O)[C@H]1CC[C@H]2[C@@H]3CC[C@H]4C[C@H](O)CC[C@]4(C)[C@H]3C(=O)C[C@]12C,Potency,[2],inactive
same,Potency,[13],inactive
same,outcome,[3],inactive
same,Potency,[14],inactive
same,activation,[15]; at 70.3 µM (top of the series),8.45% (inactive)
same,Potency,[16],inactive
same,Potency,[4],inactive
same,Potency,Aromatase (Homo sapiens),inactive
same,Potency,[5],inactive
same,outcome,[7],inactive
same,outcome,[17],inactive
same,Potency,[19],inactive
same,Potency,[8],inactive
same,Potency,[10],inactive
same,Potency,[11],inactive
same,outcome,[12],inactive
N#CCCC#N,Potency,[2],inactive
same,outcome,[3],inactive
same,Potency,[14],inactive
same,activation,[15]; at 70.3 µM (top of the series),-3.68% (inactive)
same,Potency,[16],inactive
same,Potency,[4],inactive
same,Potency,Aromatase (Homo sapiens),inactive
same,Potency,[5],inactive
same,Potency,[6],inactive
same,outcome,[7],inactive
same,outcome,[17],inactive
same,Potency,[19],inactive
same,Potency,[8],inactive
same,Potency,[9],inactive
same,Potency,[10],inactive
same,Potency,[11],inactive
CC1(C(=O)Nc2ccc(O)c(Cl)c2Cl)CCCCC1,Potency,[2],inactive
same,outcome,[3],inactive
same,Potency,[4],inactive
same,Potency,[6],inactive
same,outcome,[7],inactive
same,outcome,[17],inactive
same,Potency,[19],inactive
same,Potency,[8],inactive
same,Potency,[10],inactive
same,Potency,[11],inactive
same,outcome,[12],inactive
O=C(Oc1ccc(Br)cc1)N1CCN2CCC1CC2,Potency,[2],inactive
same,Potency,[13],inactive
same,outcome,[3],inactive
same,Potency,[14],inactive
same,activation,[15]; at 70.3 µM (top of the series),1.03% (inactive)
same,Potency,[4],inactive
same,Potency,Aromatase (Homo sapiens),inactive
same,Potency,[5],inactive
same,Potency,[6],inactive
same,outcome,[7],inactive
same,outcome,[17],inactive
same,Potency,[19],inactive
same,Potency,[8],inactive
same,Potency,[10],inactive
same,Potency,[11],inactive
same,outcome,[12],inactive
COc1cc(C[C@@H](C)N)c(OC)cc1C,Potency,[18],65.4 µM (active)
same,Potency,[13],inactive
same,outcome,[3],inactive
same,Potency,[16],inactive
same,Potency,[4],inactive
same,Potency,Aromatase (Homo sapiens),inactive
same,Potency,[5],inactive
same,outcome,[7],inactive
same,outcome,[17],inactive
same,Potency,[19],inactive
same,Potency,[8],inactive
same,Potency,[10],inactive
same,Potency,[11],inactive
COc1cc(OC)nc(NC(=O)NS(=O)(=O)c2ncccc2OCC(F)(F)F)n1,outcome,[3],inactive
same,Potency,[14],inactive
same,Potency,[16],inactive
same,Potency,[4],inactive
same,Potency,Aromatase (Homo sapiens),inactive
same,Potency,[5],inactive
same,outcome,[7],inactive
same,outcome,[17],inactive
same,Potency,[19],inactive
same,Potency,[8],inactive
same,Potency,[9],inactive
same,Potency,[10],inactive
same,Potency,[11],inactive
c1cc[c]([Hg][c]2ccccc2)cc1,Potency,[2],inactive
same,Potency,[13],inactive
same,outcome,[3],inactive
same,Potency,[14],inactive
same,Potency,[4],inactive
same,Potency,Aromatase (Homo sapiens),inactive
same,Potency,[5],inactive
same,outcome,[7],inactive
same,outcome,[17],inactive
same,Potency,[11],inactive
same,outcome,[12],inactive
CCCCOC(=O)c1ccccc1N,outcome,[3],inactive
same,Potency,[4],inactive
same,Potency,Aromatase (Homo sapiens),inactive
same,Potency,[5],inactive
same,Potency,[6],inactive
same,outcome,[7],inactive
same,outcome,[17],inactive
same,Potency,[8],inactive
same,Potency,[10],inactive
same,Potency,[11],inactive
ClCCCN1CCN(c2cccc(Cl)c2)CC1,Potency,[19],inactive
same,Potency,[9],6.68 µM (active)
same,Potency,[11],inactive
same,outcome,[12],inactive
O=C1CN2CCOC2(c2ccccc2Cl)c2cc(Cl)ccc2N1 (stereo not drawn),Potency,[8],inactive
same,Potency,[10],inactive
same,Potency,[11],inactive
same,outcome,[12],inactive
COc1cccc(C(=O)NN(C(=O)c2cc(C)cc(C)c2)C(C)(C)C)c1C,Potency,[2],inactive
same,outcome,[3],inactive
same,Potency,Aromatase (Homo sapiens),inactive
same,Potency,[19],inactive
same,Potency,[8],inactive
same,Potency,[10],inactive
same,outcome,[12],inactive
